# Assay results published in the supplement of paper PMC12282887.
# ± gives the standard deviation of the averaged measurements.
# Tested on: E. coli BW25113 micFp lux reporter
# Experiment: promoter activity interaction Z-score (Lux/OD deviation from empty-vector control); higher = stronger promoter induction by the compound
# Description: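 E. coli BW25113 (wild type or ΔmarA/ΔsoxS/Δrob) carrying pTU175 luxCDABE promoter reporters was grown in LB in 384-well plates at 37°C with each of 94 compounds at 4 two-fold concentrations, in biological duplicates. Luminescence and OD600 were read every 30 min for 12 h and integrated as AUC over 8 h (0-8 h WT, 1-9 h mutants). Lux AUC was divided by OD AUC; the interaction score is the residual of a Huber robust fit of each promoter against the empty-vector control, then Z-transformed per promoter.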
compound,measurement,setting,value
Cc1c(N)nc([C@H](CC(N)=O)NC[C@H](N)C(N)=O)nc1C(=O)N[C@H](C(=O)N[C@H](C)[C@@H](O)[C@H](C)C(=O)N[C@H](C(=O)NCCc1nc(-c2nc(C(=O)NCCC[S+](C)C)cs2)cs1)[C@@H](C)O)[C@@H](OC1OC(CO)C(O)C(O)C1OC1OC(CO)C(O)C(OC(N)=O)C1O)c1cnc[nH]1 (stereo partly drawn) [Bleomycin],promoter activity interaction Z-score,"0.038 µg/ml, genetic background: wild type",-0.542 ± 0.065
same,promoter activity interaction Z-score,"0.038 µg/ml, genetic background: ΔmarA",-0.018 ± 0.18
same,promoter activity interaction Z-score,"0.038 µg/ml, genetic background: Δrob",-0.0145 ± 0.17
same,promoter activity interaction Z-score,"0.038 µg/ml, genetic background: ΔsoxS",-0.239 ± 0.3
same,promoter activity interaction Z-score,"0.076 µg/ml, genetic background: wild type",-0.384 ± 0.099
same,promoter activity interaction Z-score,"0.076 µg/ml, genetic background: ΔmarA",-0.0986 ± 0.079
same,promoter activity interaction Z-score,"0.076 µg/ml, genetic background: Δrob",-0.0358 ± 0.11
same,promoter activity interaction Z-score,"0.076 µg/ml, genetic background: ΔsoxS",-0.0314 ± 0.21
same,promoter activity interaction Z-score,"0.15 µg/ml, genetic background: wild type",-0.758 ± 0.17
same,promoter activity interaction Z-score,"0.15 µg/ml, genetic background: ΔmarA",0.0263 ± 0.051
same,promoter activity interaction Z-score,"0.15 µg/ml, genetic background: Δrob",0.317 ± 0.023
same,promoter activity interaction Z-score,"0.15 µg/ml, genetic background: ΔsoxS",-0.34 ± 0.014
same,promoter activity interaction Z-score,"0.3 µg/ml, genetic background: wild type",-0.844 ± 0.18
same,promoter activity interaction Z-score,"0.3 µg/ml, genetic background: ΔmarA",-0.0349
same,promoter activity interaction Z-score,"0.3 µg/ml, genetic background: Δrob",-0.227 ± 0.59
same,promoter activity interaction Z-score,"0.3 µg/ml, genetic background: ΔsoxS",-1.55
C[n+]1ccc(-c2cc[n+](C)cc2)cc1 [Paraquat],promoter activity interaction Z-score,"0.64 µg/ml, genetic background: wild type",0.149 ± 0.24
same,promoter activity interaction Z-score,"0.64 µg/ml, genetic background: ΔmarA",1.489 ± 0.0083
same,promoter activity interaction Z-score,"0.64 µg/ml, genetic background: Δrob",1.28 ± 0.4
same,promoter activity interaction Z-score,"0.64 µg/ml, genetic background: ΔsoxS",-0.129 ± 0.0025
same,promoter activity interaction Z-score,"1.3 µg/ml, genetic background: wild type",0.566 ± 0.14
same,promoter activity interaction Z-score,"1.3 µg/ml, genetic background: ΔmarA",2.36 ± 0.1
same,promoter activity interaction Z-score,"1.3 µg/ml, genetic background: Δrob",2.69 ± 0.87
same,promoter activity interaction Z-score,"1.3 µg/ml, genetic background: ΔsoxS",-0.0229 ± 0.11
same,promoter activity interaction Z-score,"2.6 µg/ml, genetic background: wild type",1.23 ± 0.11
same,promoter activity interaction Z-score,"2.6 µg/ml, genetic background: ΔmarA",3.79 ± 0.15
same,promoter activity interaction Z-score,"2.6 µg/ml, genetic background: Δrob",4.57 ± 1.3
same,promoter activity interaction Z-score,"2.6 µg/ml, genetic background: ΔsoxS",-0.156 ± 0.22
same,promoter activity interaction Z-score,"5.1 µg/ml, genetic background: wild type",3.89 ± 0.099
same,promoter activity interaction Z-score,"5.1 µg/ml, genetic background: ΔmarA",5.91 ± 1.2
same,promoter activity interaction Z-score,"5.1 µg/ml, genetic background: Δrob",8.849 ± 0.017
same,promoter activity interaction Z-score,"5.1 µg/ml, genetic background: ΔsoxS",-0.509 ± 0.16
C[C@]12CC[C@H]3[C@@H](CCC4=CC(=O)CC[C@@]43C)[C@@H]1CC[C@@H]2O [Testosterone],promoter activity interaction Z-score,"18 µg/ml, genetic background: wild type",-0.197 ± 0.0038
same,promoter activity interaction Z-score,"18 µg/ml, genetic background: ΔmarA",0.0474 ± 0.038
same,promoter activity interaction Z-score,"18 µg/ml, genetic background: Δrob",-0.0298 ± 0.091
same,promoter activity interaction Z-score,"18 µg/ml, genetic background: ΔsoxS",0.319 ± 0.18
same,promoter activity interaction Z-score,"36.1 µg/ml, genetic background: wild type",-0.14 ± 0.34
same,promoter activity interaction Z-score,"36.1 µg/ml, genetic background: ΔmarA",0.094 ± 0.098
same,promoter activity interaction Z-score,"36.1 µg/ml, genetic background: Δrob",-0.000736 ± 0.15
same,promoter activity interaction Z-score,"36.1 µg/ml, genetic background: ΔsoxS",-0.0287 ± 0.15
same,promoter activity interaction Z-score,"72.1 µg/ml, genetic background: wild type",0.142 ± 0.26
same,promoter activity interaction Z-score,"72.1 µg/ml, genetic background: ΔmarA",0.527 ± 0.063
same,promoter activity interaction Z-score,"72.1 µg/ml, genetic background: Δrob",0.174 ± 0.16
same,promoter activity interaction Z-score,"72.1 µg/ml, genetic background: ΔsoxS",0.257 ± 0.41
same,promoter activity interaction Z-score,"144.2 µg/ml, genetic background: wild type",0.181 ± 0.03
same,promoter activity interaction Z-score,"144.2 µg/ml, genetic background: ΔmarA",0.196 ± 0.089
same,promoter activity interaction Z-score,"144.2 µg/ml, genetic background: Δrob",0.202 ± 0.074
same,promoter activity interaction Z-score,"144.2 µg/ml, genetic background: ΔsoxS",0.625 ± 0.45
